For 12 compounds, growth results are on record in PubChem BioAssay (NCI).

Some test systems named below: NCI-H226 lung; NCI-H322M lung; HOP-62 NSCLC; NCI-H460 lung; HOP-92 NSCLC; NCI-H522 lung; A549/ATCC NSCLC; 786-0 renal; COLO 205 colon.
What all share (assay): NCI-60 one-dose screen, 48 h (100 = growth as untreated, 0 = no growth, -100 = all killed)
Holding throughout (conditions): 10 µM unless noted

Compounds without any hit were thinned out: in the full panel of roughly 83,000, 20% have a hit.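 Single-concentration screen, 48 h exposure, 96-well plates. Endpoint: percent growth. Below 10 = active.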 Unmarked numbers belong to inactive results. Active and inactive are the calls of the source.

As to `COc1ccc(/C=C2/C(=O)N=C3N2NC(c2ccccc2)=CN3c2ccccc2)cc1`, the growth in the experiment with NCI-H226 lung was 93.2%; in the experiment with NCI-H322M lung, 103%; in the experiment with HOP-62 NSCLC it was 105%; in the experiment on NCI-H460 lung, 106%; with HOP-92 NSCLC, 102%; with NCI-H522 lung, 101%. In addition, the values for the growth in the experiment with A549/ATCC NSCLC, in the experiment on 786-0 renal and in the experiment on COLO 205 colon were 104%, 98.6% and 121%, respectively.
As to `COc1ccc(C2Nc3nc(SC)nc(N)c3N=C3c4ccccc4CCC32)cc1` (stereo not drawn), the growth was 107% in the experiment on NCI-H226 lung; 109% in the experiment on NCI-H322M lung; 102% in the experiment with HOP-62 NSCLC; 86.7% in the experiment with NCI-H460 lung; 50.7% with HOP-92 NSCLC; 90.9% in the experiment with NCI-H522 lung. Besides, the growth in the experiment on A549/ATCC NSCLC is 102%; in the experiment on 786-0 renal, 93.6%; in the experiment on COLO 205 colon, 112%.
As to `COc1cc(Nc2nc3ccccc3cc2C(=O)Nc2ccc(F)c(F)c2)cc(OC)c1OC`, the growth with NCI-H226 lung was 22.1%; in the experiment with NCI-H322M lung it was 53%; in the experiment with HOP-62 NSCLC it was 46%; in the experiment with NCI-H460 lung, 9.51% (active); with HOP-92 NSCLC it was 1.01% (active); in the experiment with NCI-H522 lung, 20.4%. Besides, the growth with A549/ATCC NSCLC was 22.7%; in the experiment with 786-0 renal it was 34.5%; in the experiment with COLO 205 colon, 9.14% (active).
As to `C#CCn1cnc2cnc(Nc3cccc(NC(=O)CCl)c3)nc21`, the growth in the experiment on NCI-H226 lung was -26% [6.25 µM] (active); in the experiment with NCI-H322M lung, 10.4% [6.25 µM]; in the experiment on HOP-62 NSCLC, 4.26% [6.25 µM] (active); in the experiment with NCI-H460 lung, -13.4% [6.25 µM] (active); in the experiment on HOP-92 NSCLC it was 12.6% [6.25 µM]; in the experiment with NCI-H522 lung, -57.1% [6.25 µM] (active). Besides, the growth in the experiment with A549/ATCC NSCLC was -51.3% [6.25 µM] (active); with 786-0 renal it was 2.39% [6.25 µM] (active); with COLO 205 colon, -57.3% [6.25 µM] (active).
Turning to `COc1cc(CO)cc2cc3ccccc3nc12`, the growth in the experiment with NCI-H226 lung was 79.4%; in the experiment on NCI-H322M lung it was 115%; in the experiment on HOP-62 NSCLC, 95.7%; in the experiment on NCI-H460 lung, 105%; in the experiment with HOP-92 NSCLC, 103%; with NCI-H522 lung, 96.8%. For the same compound, the growth in the experiment on A549/ATCC NSCLC is 104%; in the experiment on 786-0 renal it was 97.8%; with COLO 205 colon, 107%.
For the compound `COc1ccc2nc3cc(Cl)ccc3c(NCCCNCCC(C)O)c2c1` (stereo not drawn), the growth with NCI-H226 lung was -3.4% (active); with NCI-H322M lung, -24.8% (active); in the experiment with HOP-62 NSCLC, -8.19% (active); with NCI-H460 lung it was -53.5% (active); in the experiment with HOP-92 NSCLC it was -23.7% (active); in the experiment on NCI-H522 lung, -34.3% (active). Moreover, the growth in the experiment on A549/ATCC NSCLC was -17.6% (active); in the experiment on 786-0 renal, -49.5% (active); with COLO 205 colon it was -77.7% (active).
As for `CCN(c1cc(-c2ccc(CN3CCC(/C=C/S(=O)(=O)c4ccccc4)CC3)cc2)cc(C(=O)NCc2c(C)cc(C)[nH]c2=O)c1C)C1CCOCC1`, the growth with NCI-H226 lung was 78.3%; with NCI-H322M lung it was 85.1%; in the experiment on HOP-62 NSCLC, 82.8%; in the experiment on NCI-H460 lung, 83.8%; with HOP-92 NSCLC, 24.3%; in the experiment with NCI-H522 lung, 77.7%. The growth in the experiment with A549/ATCC NSCLC is 66.1%; in the experiment on 786-0 renal, 71.1%; with COLO 205 colon, 99.8%.
Regarding `O=C([C@H]1C[C@H]1c1ccc(S(F)(F)(F)(F)F)cc1)N1CCN(c2cc(Cl)ccc2C(F)(F)F)CC1`, the growth in the experiment on NCI-H226 lung was 75.7%; in the experiment with NCI-H322M lung it was 90.1%; with HOP-62 NSCLC, 102%; with NCI-H460 lung, 95.6%; with HOP-92 NSCLC, 88.3%; in the experiment on NCI-H522 lung, 70.7%. The figures for the growth with A549/ATCC NSCLC, with 786-0 renal and in the experiment on COLO 205 colon were 81.5%, 89.3% and 101%, respectively.
With `COc1ccc(Oc2nc(Nc3ccc(N4CCOCC4)cc3)ncc2NC(=O)c2cccc(C(F)(F)F)c2)cc1`, the growth in the experiment with NCI-H226 lung is 81.2%; in the experiment on NCI-H322M lung, 83.6%; in the experiment on HOP-62 NSCLC it was 94.4%; in the experiment on NCI-H460 lung, 70.2%; in the experiment on HOP-92 NSCLC it was 76.7%; with NCI-H522 lung, 0.64% (active). Moreover, the growth with A549/ATCC NSCLC is 66%; with 786-0 renal, 87.8%; in the experiment on COLO 205 colon, 84.8%.
For the compound `O=S(=O)(O)c1ccc(N=Nc2ccc(N=Nc3cccc4ccccc34)c(S(=O)(=O)O)c2)cc1`, the growth in the experiment with NCI-H226 lung was 90.1%; with NCI-H322M lung it was 102%; in the experiment with HOP-62 NSCLC it was 107%; with NCI-H460 lung, 98.9%; in the experiment on HOP-92 NSCLC it was 83.4%; in the experiment on NCI-H522 lung, 103%. Moreover, the values for the growth in the experiment with A549/ATCC NSCLC, in the experiment on 786-0 renal and in the experiment on COLO 205 colon were 109%, 107% and 100%, respectively.
Turning to `COc1ccc(Cl)cc1Nc1nc(C(F)(F)F)ccc1C(=O)N/N=C/c1ccc(N(C)C)cc1`, the growth in the experiment on NCI-H226 lung is 105%; in the experiment with NCI-H322M lung, 80.8%; with HOP-62 NSCLC, 73.6%; with NCI-H460 lung, 143%; in the experiment on HOP-92 NSCLC, 85.4%; in the experiment on NCI-H522 lung, 105%. Also, the growth in the experiment with A549/ATCC NSCLC was 97%; in the experiment with 786-0 renal, 76%; with COLO 205 colon, 92.2%.
`CN1Cn2c(ccc2C(F)(F)F)C(=O)CS1(=O)=O`: the growth in the experiment with NCI-H226 lung was 111%; in the experiment on NCI-H322M lung it was 104%; in the experiment on HOP-62 NSCLC it was 100%; with NCI-H460 lung, 110%; in the experiment with HOP-92 NSCLC, 102%; in the experiment with NCI-H522 lung, 103%. Also, the growth in the experiment with A549/ATCC NSCLC was 108%; with 786-0 renal it was 96.7%; with COLO 205 colon, 116%.
